# Screening results from PubChem BioAssay.
# Gli-Sufu antag = blocks Gli-Sufu signaling in a luciferase reporter. Sufu-KO-LIGHT fibroblasts, Gli luciferase reporter luminescence. inhibition, % at 5 µM. actives 0.74% (n = 340,000);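 active = inhibition above about 55%, limit read from the data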;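 note: 0% = DMSO-treated cells and 100% = wells with medium but no cells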
# SRC3 inh = human NCOA3 inhibition; Q9Y6Q9; HEK293 GAL4-SRC3 luciferase reporter, luminescence; inhibition, % at 3.6 µM; actives 0.17% (n = 360,000);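 active = inhibition above a per-campaign cutoff, the mean of all compounds plus 3 SD, cut at about 60% in these data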;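 note: 0% = DMSO-treated cells and 100% = gossypol-treated cells at 36 µM; higher means less SRC3-driven luciferase light from the GAL4 reporter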
# SRC1 inh = inhibits human SRC1 coactivator; Q15788; HEK293 GAL4-SRC1 luciferase reporter, luminescence; inhibition, % at 3.6 µM; actives 0.12% (n = 360,000);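 active = inhibition above the campaign mean plus 3 SD, with each screening campaign given its own cutoff, cut at about 60% in these data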;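 note: 0% = DMSO treated cells and 100% = gossypol at 36 µM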
# NCOA2 inhibitor = human SRC2 (NCOA2) inhibition. HEK293 GAL4-SRC2 luciferase reporter, luminescence. inhibition, % at 9 µM. actives 0.17% (n = 370,000);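 active = inhibition above the mean inhibition of all tested compounds plus 3 SD, set per campaign, cut at about 52% in these data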;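 note: 0% = DMSO treated cells and 100% = cells given Gossypol at 36 µM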
# Target sequence (Q15596 whole entry, looked up, the tested form may be a part): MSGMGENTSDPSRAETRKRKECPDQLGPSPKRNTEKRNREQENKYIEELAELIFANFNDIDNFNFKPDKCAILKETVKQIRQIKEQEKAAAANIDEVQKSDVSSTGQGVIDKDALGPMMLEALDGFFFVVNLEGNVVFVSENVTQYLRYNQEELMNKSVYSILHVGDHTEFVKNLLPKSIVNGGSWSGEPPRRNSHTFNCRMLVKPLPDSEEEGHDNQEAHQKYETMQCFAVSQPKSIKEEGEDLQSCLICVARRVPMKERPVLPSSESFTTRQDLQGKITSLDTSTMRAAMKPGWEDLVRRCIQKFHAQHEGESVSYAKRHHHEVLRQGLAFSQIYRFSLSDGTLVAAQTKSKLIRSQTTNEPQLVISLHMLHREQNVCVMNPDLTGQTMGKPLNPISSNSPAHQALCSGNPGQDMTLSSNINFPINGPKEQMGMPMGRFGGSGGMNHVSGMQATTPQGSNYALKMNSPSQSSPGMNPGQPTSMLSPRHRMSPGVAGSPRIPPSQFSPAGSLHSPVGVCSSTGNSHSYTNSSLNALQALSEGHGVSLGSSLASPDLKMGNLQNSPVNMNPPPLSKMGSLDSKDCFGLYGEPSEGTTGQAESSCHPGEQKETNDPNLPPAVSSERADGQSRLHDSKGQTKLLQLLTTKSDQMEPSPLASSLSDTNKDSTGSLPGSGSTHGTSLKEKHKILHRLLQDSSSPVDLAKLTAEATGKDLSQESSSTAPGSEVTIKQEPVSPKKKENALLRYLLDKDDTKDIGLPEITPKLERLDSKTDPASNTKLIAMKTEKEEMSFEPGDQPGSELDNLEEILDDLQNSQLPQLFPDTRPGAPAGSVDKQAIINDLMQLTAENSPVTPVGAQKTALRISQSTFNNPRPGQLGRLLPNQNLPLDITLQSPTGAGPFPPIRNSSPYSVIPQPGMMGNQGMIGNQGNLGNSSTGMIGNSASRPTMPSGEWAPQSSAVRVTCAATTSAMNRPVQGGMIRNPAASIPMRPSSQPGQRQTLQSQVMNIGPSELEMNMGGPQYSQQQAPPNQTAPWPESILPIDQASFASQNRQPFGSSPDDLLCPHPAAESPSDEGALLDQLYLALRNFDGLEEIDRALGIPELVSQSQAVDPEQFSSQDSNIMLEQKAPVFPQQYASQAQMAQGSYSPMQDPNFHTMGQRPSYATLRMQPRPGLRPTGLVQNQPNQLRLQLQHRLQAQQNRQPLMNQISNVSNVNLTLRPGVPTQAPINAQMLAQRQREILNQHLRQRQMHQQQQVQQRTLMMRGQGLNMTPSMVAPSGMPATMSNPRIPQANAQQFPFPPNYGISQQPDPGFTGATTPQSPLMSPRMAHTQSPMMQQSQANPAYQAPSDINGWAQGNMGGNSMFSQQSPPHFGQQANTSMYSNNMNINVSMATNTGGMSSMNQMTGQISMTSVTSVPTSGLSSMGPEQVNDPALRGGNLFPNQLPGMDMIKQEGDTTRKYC
# NR5A2 inv ag = inverse agonists of human LRH-1 (NR5A2); AID 602396; HEK293T StAR-luciferase reporter, LRH-1 transfected, 24 h; actives 0.13% (n = 360,000); O00482; inhibition, % at 3.6 µM;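 active = inhibition above the mean inhibition of all tested compounds plus 3 SD, cut at about 73% in these data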;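 note: 0% = DMSO wells and 100% = reporter-only cells lacking LRH-1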
# COUP-TFII inh = blocks human COUP-TFII nuclear receptor | P24468 | HEK293T NGFI-A luciferase reporter, luminescence | inhibition, % at 8.6 µM | actives 0.7% (n = 370,000);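 active = inhibition above a per-plate cutoff, mean inhibition of test wells between control levels plus 3 SD, cut at about 38% in these data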;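 note: cells cotransfected with COUP-TFII expression vector driving the NGFI-A reporter; 0% = median of COUP-TF2 test wells and 100% = reporter-only cells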
# Gli antag conf = confirmation of Gli-SUFU pathway antagonists; shares compounds with Gli-Sufu antag; Sufu-KO-LIGHT cells, Gli luciferase reporter, luminescence; inhibition, % at 5 µM; actives 40% (n = 2,500); AID 602428;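 active = mean inhibition at 5 µM reaching about 45%, limit read from the data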;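 note: plate controls were DMSO-treated cells for no effect and wells lacking cells for full effect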
# SufuKO cytotox = cytotoxic in Gli-SUFU antagonist counter-screen. shares compounds with Gli-Sufu antag. Sufu-KO-LIGHT cells cytotoxicity, ATP luminescence. cytotoxicity, % at 5 µM. actives 32% (n = 2,500). AID 651994;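 active = mean cytotoxicity at 5 µM above about 25%, limit read from the data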;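 note: cells exposed to compound overnight for roughly 16 to 18 hours; plate controls were DMSO wells with cells for no effect and medium without cells for full effect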
# Wnt3a cs = Wnt3a reporter inhibition counter-screen | shares compounds with Gli-Sufu antag | Wnt-LIGHT cells, Wnt3a-driven luciferase reporter, luminescence | inhibition, % at 6.25 µM | actives 20% (n = 2,500) | AID 651995;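 active = mean inhibition above about 25%, limit read from the data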
# Gal4-VP16 ctr = counter-screen for COUP-TFII antagonists: inhibitors of VP16; shares compounds with COUP-TFII inh; HEK293 Gal4-VP16 luciferase reporter, luminescence; inhibition, % at 8.5 µM; actives 25% (n = 2,500); AID 687007; in the data active = inhibition above about 13%
# COUP-TFII conf = COUP-TFII (NR2F2) inhibition, confirmation assay | AID 687008 | shares compounds with COUP-TFII inh | inhibition, % at 8.5 µM | actives 45% (n = 2,500) | HEK293 NGFI-A luciferase reporter, luminescence;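 active = mean inhibition over three repeats above a set limit taken from the earlier primary screen, cut at about 38% in these data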;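 note: 100% = cells given the luciferase reporter alone without the COUP-TF2 vector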
# Numbers without * were called inactive; · = not tested or not shown. Most compounds without a hit are left out; they make up all but 1.3% or so of the library.
SMILES,Gli-Sufu antag,SRC3 inh,SRC1 inh,NCOA2 inhibitor,NR5A2 inv ag,COUP-TFII inh,Gli antag conf,SufuKO cytotox,Wnt3a cs,others
COc1cc2c(cc1OC)[C@H]1C(=O)c3ccc4c(c3O[C@H]1CO2)C[C@@H](C(C)(C)O)O4,14,-5,3,11,10,6,·,·,·,
COc1cc2c(cc1OC)[C@@H]1C(=O)c3ccc4c(c3O[C@@H]1CO2)C[C@H](C(C)C)O4,83*,20,10,24,45,67*,85*,42*,53*,Gal4-VP16 ctr=3;COUP-TFII conf=63*
NC(=O)c1cc([N+](=O)[O-])cc([N+](=O)[O-])c1,16,-3,2,-7,14,-1,·,·,·,
O=Cc1cn(Cc2ccccc2F)c2ccccc12,3,-3,-35,7,26,13,·,·,·,
O=C(NCCN1CCC2(CC1)C(=O)NCN2c1ccccc1)c1cc(C(F)(F)F)ccc1C(F)(F)F,·,·,·,-5,·,-4,·,·,·,
C/C(=N\Nc1cccc2ccccc12)c1c(O)n(Cc2ccccc2)c(=O)[nH]c1=O,57*,-1,-20,17,-7,-4,18,12,-7,
CCOC(=O)CNC(=O)N1Cc2cc(Br)ccc2-n2nncc2C1,·,·,·,20,·,-4,·,·,·,
CC(=O)OC1C(=O)OCC23CCC4(C)OC4C2OC2CC(OC(=O)C=CC=CC(=O)OCCC1C)C3(C)C21CO1 (stereo unspecified),89*,93*,96*,72*,98*,89*,·,·,·,Gal4-VP16 ctr=10;COUP-TFII conf=86*
CCN1C(=O)NC(=O)/C(=C/c2cc(C)n(-c3sc(C)c(C)c3C#N)c2C)C1=O,0,-4,-39,3,-20,-15,·,·,·,
O=[N+]([O-])c1ccccc1-c1cc(-c2ccccc2)cc(-c2ccccc2)[n+]1Cc1ccccc1Cl,38,·,·,-23,·,56*,·,·,·,Gal4-VP16 ctr=14*;COUP-TFII conf=44*
COc1ccc(S(=O)(=O)N2Cc3ccccc3-n3nncc3C2)cc1,·,-15,14,9,14,10,·,·,·,
Cc1cc(C)c(S(=O)(=O)N2Cc3ccccc3-n3nncc3C2)c(C)c1,·,-1,15,31,12,40*,·,·,·,Gal4-VP16 ctr=0;COUP-TFII conf=18
COc1ccc(-n2nnnc2C(CCc2ccccc2)N2CCC(n3c(=O)[nH]c4ccccc43)CC2)cc1 (stereo unspecified),·,53,41,-3,41,39*,·,·,·,Gal4-VP16 ctr=1;COUP-TFII conf=22
COc1cc2c(cc1OC)C1C(=O)c3ccc4c(c3OC1CO2)CC(C(C)C)O4 (stereo unspecified),85*,20,31,24,45,73*,89*,47*,37*,Gal4-VP16 ctr=-1;COUP-TFII conf=69*
CC(C)C(CN1CCC(C)(c2cccc(O)c2)[C@@H](C)C1)NC(=O)C1Cc2ccc(O)cc2CN1 (stereo partly specified),·,·,·,8,·,-12,·,·,·,
C[C@H]1CNCCN1c1ccc(N2CC[C@@H](O)C2)c(C#N)c1,·,·,·,5,·,-21,·,·,·,
O=C(NC(Cc1ccccc1)P(=O)(O)Oc1ccccc1)OCc1ccccc1 (stereo unspecified),·,·,·,5,·,6,·,·,·,
CN1c2ccc(Br)cc2[C@H]2NCC[C@H]2[C@H]1CO,·,·,·,0,·,8,·,·,·,
CC(=O)NC(Cc1ccc(N(CCCl)CCCl)cc1)C(=O)NCC(=O)NCC(=O)O (stereo unspecified),53,-15,-8,-24,-5,7,19,4,-2,
O=C(NCCN1CCC2(CC1)C(=O)NCN2c1ccccc1)c1ccc(Cl)c(Cl)c1,·,·,·,-31,·,-17,·,·,·,
CC1=CC2OC3CC4OC(=O)C=CC=CC(=O)OCCC(C)C(O)C(=O)OCC2(CC1O)C4(C)C31CO1 (stereo unspecified),88*,93*,94*,·,97*,·,96*,82*,104*,
O=C1NC(=S)N(c2ccccc2)C(=O)/C1=C/c1ccco1,26,-18,-52,0,2,2,·,·,·,
COc1ccc2nc(-c3ccc(CN4CCC(n5nnc6ccccc65)CC4)cc3)c(-c3ccccc3)nc2c1,·,·,·,2,·,19,·,·,·,
CCC(C)NC(=O)CCC(=O)OC1O[C@H]2OC3(C)CC[C@H]4[C@H](C)CCC(C1C)C24OO3 (stereo partly specified),79*,77*,62*,10,91*,51*,84*,22,25*,Gal4-VP16 ctr=12;COUP-TFII conf=49*
COc1ccc(CC(=O)N2CCN(C)CC2)cc1,-3,17,-14,10,1,18,·,·,·,
SMILES,Gli-Sufu antag,SRC3 inh,SRC1 inh,NCOA2 inhibitor,NR5A2 inv ag,COUP-TFII inh,Gli antag conf,SufuKO cytotox,Wnt3a cs,others
COC(=O)C1(N(C)c2ccccc2)CCN(Cc2ccccc2)CC1,·,·,·,-5,·,12,·,·,·,
CCOP(=O)(OCC)OCC,5,-10,-57,8,4,5,·,·,·,
CCOC(=O)C(O)(c1ccc(NC(=S)NC(=O)c2ccc(Cl)cc2Cl)c(C)c1)C(F)(F)F (stereo unspecified),20,24,23,22,5,38*,·,·,·,Gal4-VP16 ctr=-4;COUP-TFII conf=19
COc1ccc2c3c([nH]c2c1)[C@H](C=C(C)C)N1C(=O)[C@@H]2CCCN2C(=O)[C@@H]1C3,·,·,·,-8,·,6,·,·,·,
Nc1c(Br)cc2c3c(cccc13)-c1ccccc1-2,5,·,·,-12,·,-10,·,·,·,
N/C(=N\N=C\c1ccc(O)cc1O)N[N+](=O)[O-],55*,-17,4,4,3,9,14,15,42*,
C=C1C(=O)O[C@@H]2C[C@@H](C)[C@@H]3C=CC(=O)[C@@]3(C)[C@@H](O)[C@H]12,97*,61,37,85*,87*,97*,·,·,·,Gal4-VP16 ctr=84*;COUP-TFII conf=99*
COc1ccc(CC2NCC(O)C2OC(C)=O)cc1 (stereo unspecified),86*,95*,95*,68*,103*,88*,·,·,·,Gal4-VP16 ctr=22*;COUP-TFII conf=82*
CC(=O)c1cn(Cc2ccccc2F)c2ccccc12,59*,25,35,-2,38,54*,49*,36*,19,Gal4-VP16 ctr=10;COUP-TFII conf=48*
